Source: PubChem (National Center for Advancing Translational Sciences (NCATS))
SMN2 splice enh = SMN2 splice variant enhancement; HEK293 SMN2-luciferase splicing reporter, luminescence, 30-36 h; Potency, µM (doses to about 46.1 µM), for inactives: top-dose activity change, positive = activation, usual class: activators; AID 1458; 210,000 compounds, 2.8% hits; note: % of control where 0% means no effect; nearly all actives have a fitted effect of over 55% in size
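HEK293 cells carry an SMN2 minigene-luciferase reporter in which exon 7 inclusion puts luciferase in frame. Cells were seeded at 2000 cells/well, attached for 10-12 hours, then exposed to compounds for 30-36 hours at 37C before ONE-Glo luminescence.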
NPC1 promoter act = NPC1 promoter activation | Huh7 NPC1 promoter luciferase reporter, 24 h | Potency, µM (highest dose often 9.22 µM), for inactives: at the highest dose activation, most hits filed as activators | 320,000 compounds, 2.4% hits; note: % of control where 0% means no effect; nearly all actives have a fitted effect of over 60% in size
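Huh7 cells stably carrying NPC1 promoter–luciferase, plated in Opti-MEM with 10% FBS for 2 h, were exposed to compound in DMSO for 24 h at 37 °C; luciferase reagent was added for 10 min and luminescence read.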
ELG1 repair inh = ELG1-dependent DNA repair inhibition; HEK293T ELG1-luciferase reporter, luminescence, 16 h; DNA damage induced by 5-fluorouridine; Potency, µM (highest dose often 46.1 µM), without a hit: at the highest dose activity change, negative = inhibition, usual class: inhibitors; 330,000 compounds, 2.3% hits; note: % is set by controls: 0 for no effect and ±100 for the full control effect; nearly all actives have a fitted effect of over 55% in size
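Quantitative HTS, concentration-response format. 2,000 cells/well co-treated with 5-fluorouridine and compound, 16 hr in 5% CO2 at 37 °C; ONE-Glo luminescence read after 30 min.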
ELG1 genotox = induces genotoxicity in HEK293T cells with luciferase-tagged ELG1; Potency, µM (highest dose often 46 µM), inactives show top-dose activity change, positive = activation, most hits filed as activators; HEK293T ELG1-luciferase reporter, luminescence, 16 h; 330,000 compounds, 1.3% hits; note: % of control where 0% means no effect; nearly all actives have a fitted effect of over 60% in size
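DMSO vehicle served as control against compound-treated ELG1-luciferase HEK293T cells; exposure lasted 16 hr at 37 °C and 5% CO2, followed by ONE-Glo luminescence detection after 30 min.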
FLuc counter = counter-screen for miR-21 project: firefly luciferase inhibitors or activators | Potency, µM (series often up to 57.5 µM), for inactives: top-dose activity change, negative = inhibition, hits mostly inhibitors | P08659 | 360,000 compounds, 6.9% hits | purified FLuc, Km substrates, luminescence inhibition | AID 588342;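 note: plate controls were vehicle for no effect and reference inhibitor for full effect; nearly all actives have a fitted effect of over 55% in size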
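Purified P. pyralis luciferase, 10 nM final, with Km-level 10 uM D-luciferin and 10 uM ATP in 50 mM Tris acetate pH 7.5, 10 mM Mg acetate, 0.01% Tween-20, 0.05% BSA; 6-point qHTS titration about 60 µM downward; luminescence read.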
Rab9 promoter act = activators of Rab9 promoter. Huh7 Rab9 promoter-luciferase reporter, luminescence, 24 h. Potency, µM (series often up to 9.22 µM), for inactives: top-dose activation, negative = inhibition, most hits filed as activators. 320,000 compounds, 2.8% hits; note: % of control where 0% means no effect; nearly all actives have a fitted effect of over 60% in size
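Cell-based reporter: Huh7 stable for Rab9 promoter-driven luciferase, plated in reduced-serum medium with 10% FBS at 1500 cells/well, compound-treated 24 h at 37 °C, luminescence read after 10 min reagent.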
ELG1 FLuc counter = luciferase inhibition in cell-free luciferin readout for ELG1 hits; Potency, µM (doses to about 46.1 µM), inactives show at the highest dose activity change, negative = inhibition, usual class: inhibitors; shares compounds with ELG1 repair inh; AID 624247; 350 compounds, 3% hits; cell-free firefly luciferase luminescence counter-screen, ViewLux; note: % is set by controls: 0 for no effect and ±100 for the full control effect
ELG1 Luc conf = confirmation of human ELG1-dependent DNA repair inhibitors; shares compounds with ELG1 repair inh; HEK293T ELG1-luciferase levels, luminescence; cells co-treated with 5-fluorouridine; Potency, µM (doses to about 46.1 µM), for inactives: at the highest dose activity change, negative = inhibition, most hits filed as inhibitors; 670 compounds, 68% hits; AID 624248; note: % is set by controls: 0 for no effect and ±100 for the full control effect; nearly all actives have a fitted effect of over 55% in size
Target sequence (Q96QE3 whole entry, looked up): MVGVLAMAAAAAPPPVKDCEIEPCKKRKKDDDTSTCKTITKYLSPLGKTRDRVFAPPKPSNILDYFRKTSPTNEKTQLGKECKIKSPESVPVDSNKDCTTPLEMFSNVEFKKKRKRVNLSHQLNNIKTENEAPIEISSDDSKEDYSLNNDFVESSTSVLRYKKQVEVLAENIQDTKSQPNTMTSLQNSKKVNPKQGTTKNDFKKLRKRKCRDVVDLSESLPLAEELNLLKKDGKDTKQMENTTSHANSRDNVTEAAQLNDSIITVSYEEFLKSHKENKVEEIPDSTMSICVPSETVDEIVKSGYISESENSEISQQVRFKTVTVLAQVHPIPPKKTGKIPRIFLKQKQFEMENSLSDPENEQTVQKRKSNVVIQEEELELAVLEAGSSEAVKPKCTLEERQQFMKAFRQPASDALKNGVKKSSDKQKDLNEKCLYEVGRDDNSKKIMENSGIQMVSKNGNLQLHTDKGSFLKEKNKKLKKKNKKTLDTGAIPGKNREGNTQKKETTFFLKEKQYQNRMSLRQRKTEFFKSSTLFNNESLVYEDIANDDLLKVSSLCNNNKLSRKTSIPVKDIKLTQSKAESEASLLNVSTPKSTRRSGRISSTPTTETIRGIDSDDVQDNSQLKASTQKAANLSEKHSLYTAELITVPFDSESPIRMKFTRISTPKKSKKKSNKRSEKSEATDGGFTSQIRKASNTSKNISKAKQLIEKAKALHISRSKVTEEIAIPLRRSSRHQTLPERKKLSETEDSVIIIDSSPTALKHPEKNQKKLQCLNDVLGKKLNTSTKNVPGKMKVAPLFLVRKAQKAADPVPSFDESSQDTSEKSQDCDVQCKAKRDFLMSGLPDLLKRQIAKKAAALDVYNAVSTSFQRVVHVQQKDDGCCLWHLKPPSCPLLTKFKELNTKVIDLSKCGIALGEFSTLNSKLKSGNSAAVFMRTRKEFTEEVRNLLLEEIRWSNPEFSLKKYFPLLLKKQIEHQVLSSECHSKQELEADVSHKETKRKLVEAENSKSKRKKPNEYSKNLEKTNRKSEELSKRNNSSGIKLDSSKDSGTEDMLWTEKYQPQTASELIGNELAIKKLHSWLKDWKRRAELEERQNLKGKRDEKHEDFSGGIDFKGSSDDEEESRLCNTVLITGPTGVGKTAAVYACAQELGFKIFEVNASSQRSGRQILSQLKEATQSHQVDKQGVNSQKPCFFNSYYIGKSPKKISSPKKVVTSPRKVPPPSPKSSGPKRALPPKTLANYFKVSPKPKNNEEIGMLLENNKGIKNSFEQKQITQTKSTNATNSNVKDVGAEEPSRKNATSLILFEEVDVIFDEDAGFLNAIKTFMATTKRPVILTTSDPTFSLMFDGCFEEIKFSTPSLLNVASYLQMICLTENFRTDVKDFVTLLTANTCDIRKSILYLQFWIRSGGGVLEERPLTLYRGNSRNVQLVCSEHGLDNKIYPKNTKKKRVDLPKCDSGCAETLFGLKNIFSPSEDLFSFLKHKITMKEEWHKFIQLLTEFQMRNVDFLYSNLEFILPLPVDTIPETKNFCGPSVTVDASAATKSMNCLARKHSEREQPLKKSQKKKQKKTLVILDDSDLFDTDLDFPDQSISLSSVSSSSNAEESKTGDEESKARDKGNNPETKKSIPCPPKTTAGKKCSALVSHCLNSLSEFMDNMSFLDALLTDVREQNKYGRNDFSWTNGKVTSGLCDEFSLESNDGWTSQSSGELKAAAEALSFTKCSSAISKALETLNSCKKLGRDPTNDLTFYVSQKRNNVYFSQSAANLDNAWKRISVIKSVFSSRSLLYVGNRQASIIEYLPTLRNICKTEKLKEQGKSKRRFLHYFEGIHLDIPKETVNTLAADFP
ELG1-Luc MMS = MMS-stimulated human ELG1 repair inhibition, confirmed; HEK293T luciferase-tagged ELG1 level, MMS stimulated; shares compounds with ELG1 repair inh; Potency, µM (titrated, usually from 46.1 µM), for inactives: at the highest dose activity change, negative = inhibition, usual class: inhibitors; 670 compounds, 53% hits; note: % is set by controls: 0 for no effect and ±100 for the full control effect; nearly all actives have a fitted effect of over 60% in size
ELG1 5FU viab = confirmation of ELG1 repair inhibitors: viability with 5FU | Potency, µM (doses to about 46.1 µM), for inactives: at the highest dose activity change, negative = viability loss, hits mostly cytotoxic | 670 tested, under 10 active | shares compounds with ELG1 repair inh | cell viability with 5-FU, ELG1-dependent repair;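 note: ELG1-luc HEK293T cells cotreated with 5-fluorouridine at 10 µM final; viability measured 16 h after compound addition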
ELG1 MMS viab = confirmation of ELG1 repair inhibitors: viability with MMS. shares compounds with ELG1 repair inh. Cell viability with MMS, ELG1-dependent DNA repair. Potency, µM (highest dose often 46.1 µM), inactives show top-dose activity change, negative = viability loss, most hits filed as cytotoxic. 670 compounds, 33% hits;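 note: ELG1-luc HEK293T cells co-treated with 10 µM MMS; viability read 16 h after compound addition; % is set by controls: 0 for no effect and ±100 for the full control effect; nearly all actives have a fitted effect of over 60% in size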
Cell viab unstim = affects unstimulated cell viability, ELG1 hit counter-screen; Potency, µM (top dose mostly 45.9 µM), without a hit: at the highest dose activity change, negative = loss of viability, most hits filed as cytotoxic; shares compounds with ELG1 repair inh; 900 compounds, 8% hits; cell viability counter-screen, unstimulated, luminescence;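 note: compound exposure lasted 16 hours before reading; % is set by controls: 0 for no effect and ±100 for the full control effect; nearly all actives have a fitted effect of over 55% in size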
FLuc biochem = inhibits purified firefly luciferase, counter-screen for ELG1 hits; Potency, µM (titrated, usually from 57.5 µM), for the others: at the highest dose activity, negative = inhibition, hits mostly inhibitors; shares compounds with ELG1 repair inh; AID 624253; purified firefly luciferase, luminescence counter-screen; 350 compounds, 10% hits; note: % is set by controls: 0 for no effect and ±100 for the full control effect
Active calls of the source: *. This is a sample that favours compounds with a hit; in the whole collection about 9.2% have one here. Calls come from the whole dose curve; as a rule, active = well fitted curve in the direction sought with a large enough effect; inconclusive = small, poorly fitted or top-dose-only effect, or another doubt; inactive = no such curve, though single readings can be large; an effect the other way counts as inactive or inconclusive. Potency is the fitted concentration of half-maximal effect.

Screening CCOc1ccc2oc(C(=O)Nc3nccs3)c(C)c2c1 returned ELG1 repair inh inconclusive, ELG1 genotox 2.59µM* and Cell viab unstim -8.2%.
`CCn1c(C)cc(C(=O)COC(=O)c2cccnc2SC)c1C` gave ELG1 repair inh inconclusive, ELG1 genotox 2.31µM* and Cell viab unstim 11.9%.
Screening CCc1ccc(OCC(=O)N/N=C(\C)c2ccc3c(c2)OCCO3)cc1 returned SMN2 splice enh 8.1%, NPC1 promoter act 1.3%, ELG1 repair inh -2.2%, ELG1 genotox -4.7%, FLuc counter inconclusive and Rab9 promoter act -4.4%.
Screening COc1ccccc1C(=O)COC(=O)c1ccccc1OCC(=O)Nc1ccc(SC(F)F)cc1 returned SMN2 splice enh -30.4%, NPC1 promoter act 22.0%, ELG1 repair inh 4.61µM*, ELG1 genotox -1.8%, FLuc counter -9.1%, Rab9 promoter act 0.9%, ELG1 Luc conf 7.05µM*, ELG1-Luc MMS inconclusive, ELG1 5FU viab inconclusive, ELG1 MMS viab 1.2% and Cell viab unstim -20.0%.
Screening O=C(CSCc1ccccc1Cl)NCc1ccc(Cl)c(Cl)c1 returned FLuc counter -16.8%.
`Cc1cccc(C(=O)OCC(=O)N2CCCCCC2)c1O` gave NPC1 promoter act 3.16µM*, ELG1 repair inh inconclusive, ELG1 genotox inconclusive, Rab9 promoter act 3.16µM* and Cell viab unstim inconclusive.
Screening CC(C)CNC(=O)c1ccc2c(c1)C(=O)N(Cc1ccco1)C2=O returned NPC1 promoter act -3.5%, ELG1 repair inh -9.5%, ELG1 genotox 0.9%, FLuc counter -1.7% and Rab9 promoter act -2.0%.
For Cc1cc(C(=O)COC(=O)c2cccnc2Cl)c(C)n1C the results were ELG1 repair inh inconclusive, ELG1 genotox inconclusive, ELG1 FLuc counter -8.1%, Cell viab unstim inconclusive and FLuc biochem 0.259µM*.
COc1ccc(S(=O)(=O)NCc2ccncc2)cc1NC(=O)c1ccc(Cl)cc1 was read as NPC1 promoter act -8.2%, ELG1 repair inh inconclusive, ELG1 genotox -5.9%, FLuc counter -2.2%, Rab9 promoter act -8.2%, ELG1 FLuc counter 8.9%, ELG1 Luc conf 17.7µM*, ELG1-Luc MMS inconclusive, ELG1 5FU viab -2.6%, ELG1 MMS viab inconclusive, Cell viab unstim inconclusive and FLuc biochem -1.6%.
For COc1ccc(-c2nnc3ccc(SCC(=O)Nc4nc5ccccc5s4)nn23)cc1OC the results were SMN2 splice enh -1.5%, NPC1 promoter act -1.0%, ELG1 repair inh 0.517µM*, ELG1 genotox -1.8%, FLuc counter -14.9%, Rab9 promoter act -3.9%, ELG1 FLuc counter 28.9%, ELG1 Luc conf 0.629µM*, ELG1-Luc MMS 9.5%, ELG1 5FU viab inconclusive, ELG1 MMS viab -5.1%, Cell viab unstim inconclusive and FLuc biochem inconclusive.
For COc1ccc(C(=O)N/C(=C\c2cccs2)c2nc3ccccc3[nH]2)cc1OC the results were SMN2 splice enh -17.3%, NPC1 promoter act -0.6%, ELG1 repair inh 2.31µM*, ELG1 genotox -1.5%, FLuc counter inconclusive, Rab9 promoter act -0.5%, ELG1 Luc conf 7.91µM*, ELG1-Luc MMS 0.8%, ELG1 5FU viab inconclusive, ELG1 MMS viab -0.9% and Cell viab unstim inconclusive.
For COc1cc(C2=N/C(=C\c3ccccc3)C(=O)O2)cc(OC)c1OC the results were SMN2 splice enh -1.6%.
Cc1cc(N2CCN(C(=O)c3ccco3)CC2)n2nc(C)c(-c3ccc(Cl)cc3)c2n1 was read as SMN2 splice enh -33.8%, NPC1 promoter act -1.0%, ELG1 repair inh -7.2%, ELG1 genotox -1.3%, FLuc counter 9.6% and Rab9 promoter act 3.5%.
`O=C(OCC(=O)N1CCCCC1)c1cccs1` gave ELG1 repair inh inconclusive, ELG1 genotox inconclusive and Cell viab unstim -7.1%.
Screening Oc1cc2cc(-c3csc(-c4ccc(F)cc4)n3)cc3c2n1CCC3 returned Cell viab unstim 1.3%.
`COc1ccc(C(=O)NNC(=O)C(=O)Nc2ccc(C)cc2)cc1` gave NPC1 promoter act -6.4%, ELG1 repair inh 1.5%, ELG1 genotox 3.3%, FLuc counter 7.7% and Rab9 promoter act -1.5%.
Screening C=CCn1c(=O)c2ccccc2n2c(SCC(=O)O)nnc12 returned NPC1 promoter act 2.5%, ELG1 repair inh 4.4%, ELG1 genotox 0.3%, FLuc counter 0.5% and Rab9 promoter act -0.2%.
